In ChEMBL document CHEMBL1961873, “Compounds: GSK PKIS; Assays: Nanosyn kinase panel” (2012):

How the values were obtained:
[1] = target: Leukocyte tyrosine kinase receptor (Homo sapiens) (UniProt P29376); conditions: at 1 µM;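 note: each value is the mean inhibition of LTK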
[2] = target: Tyrosine-protein kinase Lyn (Homo sapiens) (UniProt P07948); conditions: at 0.1 µM
[3] = target: Tyrosine-protein kinase Lyn (Homo sapiens) (UniProt P07948); conditions: at 1 µM
[4] = target: Tyrosine-protein kinase Lyn (Homo sapiens) (UniProt P07948); conditions: at 0.1 µM; remark: listed apart in the source
[5] = target: Tyrosine-protein kinase Lyn (Homo sapiens) (UniProt P07948); conditions: at 1 µM; remark: listed apart in the source
[6] = target: T1, Tyrosine-protein kinase Mer (Homo sapiens) (UniProt Q12866); conditions: at 0.1 µM
T1 sequence (whole entry): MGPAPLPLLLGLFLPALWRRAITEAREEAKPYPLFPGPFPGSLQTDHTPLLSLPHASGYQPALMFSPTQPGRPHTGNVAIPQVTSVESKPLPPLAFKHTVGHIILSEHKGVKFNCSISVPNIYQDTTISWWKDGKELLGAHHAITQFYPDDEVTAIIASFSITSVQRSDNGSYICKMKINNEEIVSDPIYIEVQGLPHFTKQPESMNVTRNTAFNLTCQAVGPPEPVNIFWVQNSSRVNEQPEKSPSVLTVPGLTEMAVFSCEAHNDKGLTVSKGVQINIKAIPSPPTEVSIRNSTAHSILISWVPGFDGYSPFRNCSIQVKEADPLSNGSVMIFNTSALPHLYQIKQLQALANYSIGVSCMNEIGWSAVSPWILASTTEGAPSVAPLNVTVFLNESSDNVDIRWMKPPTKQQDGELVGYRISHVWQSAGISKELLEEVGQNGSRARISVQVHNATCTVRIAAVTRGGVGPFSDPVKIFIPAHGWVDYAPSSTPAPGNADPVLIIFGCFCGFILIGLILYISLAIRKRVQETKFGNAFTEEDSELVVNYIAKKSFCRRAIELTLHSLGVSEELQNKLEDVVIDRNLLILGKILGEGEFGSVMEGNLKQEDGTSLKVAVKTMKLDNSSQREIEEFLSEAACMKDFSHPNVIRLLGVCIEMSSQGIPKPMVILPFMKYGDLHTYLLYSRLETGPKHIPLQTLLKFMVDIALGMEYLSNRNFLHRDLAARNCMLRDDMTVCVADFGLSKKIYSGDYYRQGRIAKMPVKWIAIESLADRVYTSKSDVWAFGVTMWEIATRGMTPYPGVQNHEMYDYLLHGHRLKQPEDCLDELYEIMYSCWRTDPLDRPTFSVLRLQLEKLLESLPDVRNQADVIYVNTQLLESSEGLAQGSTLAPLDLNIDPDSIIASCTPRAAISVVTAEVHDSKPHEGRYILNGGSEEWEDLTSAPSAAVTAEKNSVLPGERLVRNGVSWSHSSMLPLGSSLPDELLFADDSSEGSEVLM

[7] = target: T1, Tyrosine-protein kinase Mer (Homo sapiens); conditions: at 1 µM
[8] = target: Hepatocyte growth factor receptor (Homo sapiens) (UniProt P08581); conditions: at 0.1 µM
[9] = target: Hepatocyte growth factor receptor (Homo sapiens) (UniProt P08581); conditions: at 1 µM
[10] = target: T2, Muscle, skeletal receptor tyrosine-protein kinase (Homo sapiens) (UniProt O15146); conditions: at 0.1 µM
T2 sequence (whole entry): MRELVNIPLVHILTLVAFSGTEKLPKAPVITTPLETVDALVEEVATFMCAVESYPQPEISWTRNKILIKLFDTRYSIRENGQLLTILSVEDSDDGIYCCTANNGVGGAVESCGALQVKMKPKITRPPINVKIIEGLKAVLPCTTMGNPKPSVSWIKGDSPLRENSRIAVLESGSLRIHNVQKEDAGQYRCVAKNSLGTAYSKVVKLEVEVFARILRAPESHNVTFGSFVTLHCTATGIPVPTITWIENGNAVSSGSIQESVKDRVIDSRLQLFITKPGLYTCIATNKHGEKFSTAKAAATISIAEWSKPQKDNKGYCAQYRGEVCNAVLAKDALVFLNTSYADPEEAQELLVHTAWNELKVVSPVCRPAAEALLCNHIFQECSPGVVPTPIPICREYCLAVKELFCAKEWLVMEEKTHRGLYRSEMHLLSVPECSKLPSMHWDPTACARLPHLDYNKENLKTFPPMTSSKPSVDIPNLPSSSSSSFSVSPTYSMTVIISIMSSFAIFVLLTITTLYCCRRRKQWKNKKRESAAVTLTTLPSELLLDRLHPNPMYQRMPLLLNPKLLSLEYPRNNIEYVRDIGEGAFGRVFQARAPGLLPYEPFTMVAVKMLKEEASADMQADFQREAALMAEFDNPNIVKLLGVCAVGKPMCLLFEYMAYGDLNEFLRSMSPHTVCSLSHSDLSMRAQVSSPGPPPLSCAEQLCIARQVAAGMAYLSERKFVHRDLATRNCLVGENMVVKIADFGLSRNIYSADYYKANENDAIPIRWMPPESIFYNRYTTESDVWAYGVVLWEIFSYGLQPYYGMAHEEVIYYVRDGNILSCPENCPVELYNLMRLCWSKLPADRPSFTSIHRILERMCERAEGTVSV

[11] = target: T2, Muscle, skeletal receptor tyrosine-protein kinase (Homo sapiens); conditions: at 1 µM
[12] = target: Platelet-derived growth factor receptor alpha (Homo sapiens) (UniProt P16234); conditions: at 0.1 µM
[13] = target: Platelet-derived growth factor receptor alpha (Homo sapiens) (UniProt P16234); conditions: at 1 µM
[14] = tested on: Platelet-derived growth factor receptor alpha (Homo sapiens), P16234 [D842V]; conditions: at 0.1 µM
[15] = tested on: Platelet-derived growth factor receptor alpha (Homo sapiens), P16234 [D842V]; conditions: at 1 µM
[16] = tested on: Platelet-derived growth factor receptor alpha (Homo sapiens), P16234 [T674I]; conditions: at 0.1 µM
[17] = tested on: Platelet-derived growth factor receptor alpha (Homo sapiens), P16234 [T674I]; conditions: at 1 µM
[18] = tested on: Platelet-derived growth factor receptor alpha (Homo sapiens), P16234 [V561D]; conditions: at 0.1 µM
[19] = tested on: Platelet-derived growth factor receptor alpha (Homo sapiens), P16234 [V561D]; conditions: at 1 µM
[20] = target: Platelet-derived growth factor receptor beta (Homo sapiens) (UniProt P09619); conditions: at 0.1 µM;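 note: reported value is the mean percent inhibition of the kinase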

Chain of Tyrosine-protein kinase Lyn (Homo sapiens) (P07948 2-512 limits assumed): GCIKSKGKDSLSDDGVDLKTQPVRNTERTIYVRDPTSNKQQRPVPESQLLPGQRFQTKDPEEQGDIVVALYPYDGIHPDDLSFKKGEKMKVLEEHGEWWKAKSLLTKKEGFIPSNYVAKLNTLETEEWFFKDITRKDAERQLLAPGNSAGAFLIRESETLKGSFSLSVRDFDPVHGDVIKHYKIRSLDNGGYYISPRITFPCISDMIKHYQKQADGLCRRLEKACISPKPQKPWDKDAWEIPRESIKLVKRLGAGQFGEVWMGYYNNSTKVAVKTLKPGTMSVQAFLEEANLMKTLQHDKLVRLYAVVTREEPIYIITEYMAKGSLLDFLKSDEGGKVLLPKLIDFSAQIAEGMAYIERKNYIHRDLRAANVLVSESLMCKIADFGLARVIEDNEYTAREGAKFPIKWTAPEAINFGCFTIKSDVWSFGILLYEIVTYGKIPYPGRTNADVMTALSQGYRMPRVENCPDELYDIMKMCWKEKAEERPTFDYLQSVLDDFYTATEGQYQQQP
Chain of Hepatocyte growth factor receptor (Homo sapiens) (P08581 whole entry): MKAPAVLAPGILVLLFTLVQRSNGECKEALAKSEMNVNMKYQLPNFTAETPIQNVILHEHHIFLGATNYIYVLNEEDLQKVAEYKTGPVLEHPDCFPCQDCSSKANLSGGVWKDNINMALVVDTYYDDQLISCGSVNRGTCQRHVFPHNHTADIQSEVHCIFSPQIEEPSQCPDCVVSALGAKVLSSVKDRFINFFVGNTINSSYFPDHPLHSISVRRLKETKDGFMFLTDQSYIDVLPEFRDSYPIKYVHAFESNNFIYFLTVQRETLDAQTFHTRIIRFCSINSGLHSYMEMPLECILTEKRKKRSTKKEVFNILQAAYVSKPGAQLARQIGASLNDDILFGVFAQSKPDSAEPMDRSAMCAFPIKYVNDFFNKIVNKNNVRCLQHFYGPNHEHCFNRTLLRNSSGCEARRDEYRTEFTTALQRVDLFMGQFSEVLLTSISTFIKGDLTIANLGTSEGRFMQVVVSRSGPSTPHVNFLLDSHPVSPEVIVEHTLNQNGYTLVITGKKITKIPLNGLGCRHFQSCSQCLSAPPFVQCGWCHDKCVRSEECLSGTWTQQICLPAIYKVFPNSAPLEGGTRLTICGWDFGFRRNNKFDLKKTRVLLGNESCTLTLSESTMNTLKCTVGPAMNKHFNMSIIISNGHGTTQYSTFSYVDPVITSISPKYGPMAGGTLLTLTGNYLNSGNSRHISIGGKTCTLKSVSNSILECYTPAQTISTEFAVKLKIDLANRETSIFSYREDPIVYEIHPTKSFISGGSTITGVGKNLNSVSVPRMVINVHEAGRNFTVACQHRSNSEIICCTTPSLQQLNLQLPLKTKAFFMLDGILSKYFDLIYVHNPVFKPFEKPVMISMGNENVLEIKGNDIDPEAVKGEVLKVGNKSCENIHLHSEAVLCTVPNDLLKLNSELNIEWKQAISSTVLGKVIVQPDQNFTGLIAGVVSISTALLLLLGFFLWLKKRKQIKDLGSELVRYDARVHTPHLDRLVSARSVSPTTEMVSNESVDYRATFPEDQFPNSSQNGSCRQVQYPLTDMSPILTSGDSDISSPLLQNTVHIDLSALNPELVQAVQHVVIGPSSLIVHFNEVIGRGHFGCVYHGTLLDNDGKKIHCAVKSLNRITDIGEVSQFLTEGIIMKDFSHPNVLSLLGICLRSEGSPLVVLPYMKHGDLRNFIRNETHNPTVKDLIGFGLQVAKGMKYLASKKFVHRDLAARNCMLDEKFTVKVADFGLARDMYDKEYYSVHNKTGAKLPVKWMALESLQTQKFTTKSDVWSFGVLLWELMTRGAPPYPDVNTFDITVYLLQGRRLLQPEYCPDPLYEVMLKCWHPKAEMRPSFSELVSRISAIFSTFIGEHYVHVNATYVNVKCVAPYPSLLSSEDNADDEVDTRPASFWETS
Chain of Platelet-derived growth factor receptor alpha (Homo sapiens), P16234 [D842V] (P16234 whole entry D842V): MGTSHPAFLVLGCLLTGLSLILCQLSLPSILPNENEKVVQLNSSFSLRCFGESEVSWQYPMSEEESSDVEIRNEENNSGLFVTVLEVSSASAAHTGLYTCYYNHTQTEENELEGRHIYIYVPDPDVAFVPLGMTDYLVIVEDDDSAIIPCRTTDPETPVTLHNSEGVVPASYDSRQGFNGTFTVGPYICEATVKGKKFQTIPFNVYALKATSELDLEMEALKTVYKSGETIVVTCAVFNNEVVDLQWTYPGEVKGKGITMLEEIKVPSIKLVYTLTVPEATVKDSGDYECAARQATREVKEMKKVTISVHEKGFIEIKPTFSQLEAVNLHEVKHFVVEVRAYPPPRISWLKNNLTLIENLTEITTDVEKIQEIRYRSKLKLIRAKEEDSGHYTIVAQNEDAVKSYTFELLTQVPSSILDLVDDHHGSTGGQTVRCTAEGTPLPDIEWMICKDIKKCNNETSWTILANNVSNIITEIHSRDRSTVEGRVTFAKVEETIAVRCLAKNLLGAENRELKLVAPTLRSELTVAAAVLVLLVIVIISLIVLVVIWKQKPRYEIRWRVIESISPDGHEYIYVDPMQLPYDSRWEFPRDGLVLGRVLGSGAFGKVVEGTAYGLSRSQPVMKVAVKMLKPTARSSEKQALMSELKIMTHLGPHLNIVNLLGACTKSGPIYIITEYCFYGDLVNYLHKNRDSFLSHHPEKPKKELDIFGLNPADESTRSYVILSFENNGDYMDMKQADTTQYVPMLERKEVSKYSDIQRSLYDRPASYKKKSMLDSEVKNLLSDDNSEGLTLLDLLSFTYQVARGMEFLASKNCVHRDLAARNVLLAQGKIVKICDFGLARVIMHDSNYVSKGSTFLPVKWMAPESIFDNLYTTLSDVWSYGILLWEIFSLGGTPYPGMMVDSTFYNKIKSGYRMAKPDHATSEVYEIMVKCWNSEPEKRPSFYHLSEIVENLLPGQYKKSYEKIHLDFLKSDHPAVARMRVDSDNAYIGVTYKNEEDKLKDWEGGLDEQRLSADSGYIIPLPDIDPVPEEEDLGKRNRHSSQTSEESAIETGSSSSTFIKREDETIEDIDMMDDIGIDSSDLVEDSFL
Chain of Platelet-derived growth factor receptor alpha (Homo sapiens), P16234 [T674I] (P16234 whole entry T674I): as the sequence (P16234 whole entry D842V) above, with T674I, V842D counted along it
Chain of Leukocyte tyrosine kinase receptor (Homo sapiens) (P29376 whole entry): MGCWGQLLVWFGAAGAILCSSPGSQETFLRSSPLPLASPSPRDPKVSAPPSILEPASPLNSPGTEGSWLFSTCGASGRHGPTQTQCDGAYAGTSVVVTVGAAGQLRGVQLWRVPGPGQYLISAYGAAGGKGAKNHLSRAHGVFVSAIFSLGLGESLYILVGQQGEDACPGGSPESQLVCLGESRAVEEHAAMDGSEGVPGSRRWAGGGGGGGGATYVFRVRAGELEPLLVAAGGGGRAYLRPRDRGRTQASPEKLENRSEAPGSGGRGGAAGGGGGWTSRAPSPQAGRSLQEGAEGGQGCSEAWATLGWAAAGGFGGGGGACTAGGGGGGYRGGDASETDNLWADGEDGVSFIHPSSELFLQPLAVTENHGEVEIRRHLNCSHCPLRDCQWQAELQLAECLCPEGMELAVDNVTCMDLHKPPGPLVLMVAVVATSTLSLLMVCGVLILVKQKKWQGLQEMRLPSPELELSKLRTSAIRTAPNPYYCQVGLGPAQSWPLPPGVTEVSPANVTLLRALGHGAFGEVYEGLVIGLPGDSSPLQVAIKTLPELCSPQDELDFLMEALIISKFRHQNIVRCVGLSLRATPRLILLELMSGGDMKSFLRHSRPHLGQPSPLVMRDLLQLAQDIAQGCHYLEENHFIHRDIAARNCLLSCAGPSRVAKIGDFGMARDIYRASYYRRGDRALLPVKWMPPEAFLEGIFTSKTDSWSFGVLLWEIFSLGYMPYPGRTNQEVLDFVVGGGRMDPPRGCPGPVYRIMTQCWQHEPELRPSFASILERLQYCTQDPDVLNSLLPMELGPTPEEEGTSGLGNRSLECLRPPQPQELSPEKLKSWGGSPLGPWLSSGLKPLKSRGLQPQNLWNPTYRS

Compound	inhibition [1]	inhibition [2]	inhibition [3]	inhibition [4]	inhibition [5]	inhibition [6]	inhibition [7]	inhibition [8]	inhibition [9]	inhibition [10]	inhibition [11]	inhibition [12]	inhibition [13]	inhibition [14]	inhibition [15]	inhibition [16]	inhibition [17]	inhibition [18]	inhibition [19]	inhibition [20]
CS(=O)(=O)Nc1cccc(-c2ccc3c(NC(=O)C4CC4)n[nH]c3c2)c1	1.06%	1.17%	1.49%	0.4%	-0.21%	1.36%	1.01%	5.25%	1.91%	0.75%	3.16%	3.7%	13.2%	4.33%	8.89%	0.91%	-1.66%	1.13%	6.51%	-2.19%
CC(C)c1ccc(Nc2nccc(-c3cnn4ncccc34)n2)cc1	10.6%	4.07%	7.45%	2.28%	4.7%	1.42%	7.98%	4.89%	13.5%	3.14%	8.57%	13%	43.5%	6.98%	43%	12.4%	63.6%	18.9%	55.2%	9.63%
NS(=O)(=O)c1cccc(Nc2cc(-c3ccc(F)cc3)n[nH]2)c1	4.08%	5.86%	10.7%	3.31%	8.61%	1.94%	2.95%	9.61%	4.41%	3.78%	13.7%	12.7%	36.1%	3.21%	16.6%	9.3%	43%	29.1%	50.8%	12.7%
COc1cc(/C=N/Nc2ncnc3c2cnn3C(C)C)ccc1O	3.76%	15.2%	58.5%	11.2%	52.7%	3.4%	20.7%	4.44%	5.86%	11.6%	53.2%	17.4%	64.7%	13.3%	61.1%	3.82%	4.12%	12.3%	54.8%	8.52%
CCn1c(-c2nonc2N)nc2ccc(F)cc21	5.25%	7.21%	9.59%	3.75%	5.9%	1.51%	3.19%	8.56%	9.65%	2.27%	3.46%	9.43%	8.14%	3.01%	3.62%	8.13%	10.2%	5.36%	2.86%	5.06%
O=C1Nc2ccccc2/C1=C/Nc1ccc2[nH]c(=O)[nH]c2c1	13.2%	10.5%	30.1%	7.45%	23.2%	1.74%	7.93%	7.49%	14.8%	6.75%	29.5%	26.1%	65.3%	18%	69.2%	18.2%	80.1%	26.1%	69.8%	19.7%
Nc1ccc(C#Cc2cncnc2Nc2ccc(OCc3cccc(F)c3)c(Cl)c2)cc1	3.27%	3.52%	4.42%	3.04%	3.28%	1.5%	2.05%	1.74%	3.8%	-0.05%	-0.75%	3.02%	5.52%	2.77%	2.86%	3.22%	5.56%	1.6%	3.26%	3.04%
O=C1Nc2ccc(-c3cccnc3)cc2C1=Cc1cc(Br)c(O)c(Br)c1	23%	2.95%	11.1%	1.54%	9.06%	1.25%	2.23%	2.89%	5.75%	3.42%	5.67%	10.2%	20.2%	4.65%	12.5%	5.16%	5.71%	5.57%	23.6%	1.45%
NC(=O)c1cccc(Nc2nccc(Nc3cccc(F)c3)n2)c1	6.92%	3.6%	36.1%	2.42%	30.6%	0.08%	4.99%	7.98%	9.64%	0.8%	7.74%	7.13%	43.4%	1.84%	33.6%	0.83%	5.92%	6.64%	46%	11.5%
CN(C)C(=O)O[C@@H]1CN[C@@H](C#Cc2cc3ncnc(Nc4ccc(OCc5cccc(F)c5)c(Cl)c4)c3s2)C1	0.68%	0.77%	2.73%	0.28%	1.62%	-0.95%	2.89%	5.31%	0.32%	-0.25%	1.14%	3.88%	7.94%	0.63%	1.66%	1%	0.01%	0.98%	5.29%	5.61%
O=S(=O)(CCOCc1ccc(-c2ccc3ncnc(Nc4ccc(OCc5cccc(F)c5)c(Cl)c4)c3c2)o1)c1ccccc1	3.13%	1.13%	2.54%	-1.61%	-0.4%	-1.18%	6.22%	0.79%	8.46%	4.67%	5.38%	4.21%	10%	0.75%	1.61%	6.02%	8.5%	3.15%	3.68%	2.33%
NS(=O)(=O)c1ccc(Nc2cc(-c3cccc(O)c3)n[nH]2)cc1	3.32%	6.83%	8.1%	3.6%	3.96%	0.91%	6.51%	5.16%	2.36%	4.32%	12.9%	16.7%	40.4%	4.21%	13.8%	12.8%	6.05%	17.7%	49%	9.08%
CN(c1ccc(NC(=O)Nc2ccc(OC(F)(F)F)cc2)cc1)c1ccnc(Nc2cccc(S(N)(=O)=O)c2)n1	6.43%	39.9%	83.2%	37.1%	83.6%	5.5%	49.2%	34.4%	64.9%	8.36%	58.5%	76.3%	86.7%	9.66%	46.4%	46.9%	87.1%	87.2%	96.8%	67.5%
